Among the data in PubChem BioAssay are z-score and composite z-score values, retold here.

Assay [1] is described as follows: resazurin metabolic signal in HepG2 cells – cell-based, resazurin fluorescence, 24 h, PK04 Diversity Set, profiling panel (AID 1172). The note with it: HepG2 viability, higher = more signal.
The nature of assay [2]: budding yeast growth changes without added modifier – OD600, strain BY4716, 24 h, basal condition, primary screen (AID 1173). The note with it: S. cerevisiae BY4716 growth, OD600, 24 h; higher = more signal, called active from +8 up or from −8 down.
Assay [3] is described as follows: viability profiling in MM1S myeloma cells – cell-based, resazurin fluorescence, basal, 24 h, PK04 Diversity Set, profiling panel (AID 1174).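 Note: MM1S multiple myeloma cell line.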 The following applies: higher = more signal, called active from +8 up or from −8 down.
Assay [4] has as its target Dihydroorotate dehydrogenase (quinone), mitochondrial (Plasmodium falciparum (isolate 3D7)) (UniProt Q08210). Description: inhibition of P. falciparum DHODH – biochemical, C-terminal His tag, absorbance 600 nm, primary screen (AID 1175).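 Note: recombinant parasite enzyme with a five histidine tag at its C terminus.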 The following applies: PfDHODH enzyme, DCIP absorbance 600 nm; higher = more signal, called active from +8 up or from −8 down.
A short description of assay [5]: inhibition of PAO1 biofilm formation – strain PAO1, LB-PBS medium, absorbance 600 nm, primary screen (AID 1176). The following applies: P. aeruginosa PAO1 growth/biofilm, A600, 12 h; higher = more signal.
The nature of assay [6]: growth modulation of vineyard yeast isolate – strain RM11-1a, OD600, basal, 24 h, primary screen (AID 1177).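 Note: cultures grown under basal conditions with no added stressor.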 The following applies: S. cerevisiae RM11-1a growth, OD600, 24 h; higher = more signal, called active from +8 up or from −8 down.
Assay [7] is described as follows: growth of efflux-deficient E. coli DRC39 – strain DRC39, OD650, 24 h, E. coli filamentation inducers, primary screen (AID 1178).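 Note: growth measured as culture turbidity by optical density at 650 nm.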 The note with it: E. coli DRC39 acrAB, higher = more signal, called active from +8 up or from −8 down.
The nature of assay [8]: growth of efflux-deficient E. coli DRC39 – strain DRC39, OD650, 48 h, E. coli filamentation inducers, primary screen (AID 1179).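 Note: screen aims at cell division blockers that make cells filament.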 The note with it: E. coli DRC39 delta-acrAB growth, higher = more signal, called active from +8 up or from −8 down.
Assay [9] is described as follows: viability profiling in RPMI8226 myeloma cells – cell-based, resazurin fluorescence, basal, 24 h, PK04 Diversity Set, profiling panel (AID 1180).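 Note: RPMI8826 multiple myeloma cell line at 5000 cells per well.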 The note with it: higher = more signal.
For assay [10], the target named is E3 ubiquitin-protein ligase XIAP (Homo sapiens) (UniProt P98170). Description: small molecules binding XIAP protein – biophysical, small-molecule microarray, fluorescence 635 nm, primary screen (AID 1181).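 Note: score merges 667 nm emission and signal to noise over triplicate slides.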 The note with it: higher = more signal.
Assay [11] relates to XIP peptide (Xip251-270) binding. Briefly: XIP fragment 251-270 binding compounds – biochemical, small-molecule microarray, fluorescence 635/667 nm, 0.1 µg/mL protein, primary screen (AID 1182). The note with it: fluorescent protein binding, 635 nm, higher = more signal, called active from +8 up or from −8 down.
In the next assay the test system is XIP peptide (Xip251-270). Briefly: compounds binding XIP fragment 251-270 – biochemical, small-molecule microarray, fluorescence 635/667 nm, 0.5 µg/mL protein, primary screen (AID 1183). The note with it: fluorescence 635 nm, higher = more signal.
Assay [12] can be described thus: blood-stage malaria parasite viability loss – strain 3D7, DAPI fluorescence, 100 nL, primary screen (AID 1184).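 Note: parasites grown inside human red blood cells in medium with human serum.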 The following applies: P. falciparum 3D7 growth, 3 d, higher = more signal.
In assay [13] the target is Homeobox protein Hox-A13 (Mus musculus) (UniProt Q62424). Briefly: disruptors of Hoxa13 oligonucleotide interaction – biochemical, fluorescence polarization, labeled oligonucleotide, primary screen (AID 1185). The following applies: Hoxa13:DNA binding, 15 min, higher = more signal, called active from +8 up or from −8 down. A general note: Fluorescence polarisation rises when a labelled molecule tumbles more slowly, as on binding a larger partner.

Assay [14] is described as follows: blockers of DNA damage checkpoint Chk1 activation – imaging, HeLa, hydroxyurea, phospho-Chk1 antibody, percent positive cells, primary screen (AID 1186). The note with it: hydroxyurea-induced phospho-Chk1 immunofluorescence imaging, higher = more signal.
A short description of assay [15]: blockers of DNA damage checkpoint Chk1 activation – imaging, HeLa, hydroxyurea, phospho-Chk1 nuclear intensity, primary screen (AID 1187). The note with it: hydroxyurea-induced phospho-Chk1 immunofluorescence imaging, higher = more signal.

Activity calls are given as the source filed them. Unless noted, the rule behind the calls is not given here.

Chain of Dihydroorotate dehydrogenase (quinone), mitochondrial (Plasmodium falciparum (isolate 3D7)) (Q08210 whole entry, looked up): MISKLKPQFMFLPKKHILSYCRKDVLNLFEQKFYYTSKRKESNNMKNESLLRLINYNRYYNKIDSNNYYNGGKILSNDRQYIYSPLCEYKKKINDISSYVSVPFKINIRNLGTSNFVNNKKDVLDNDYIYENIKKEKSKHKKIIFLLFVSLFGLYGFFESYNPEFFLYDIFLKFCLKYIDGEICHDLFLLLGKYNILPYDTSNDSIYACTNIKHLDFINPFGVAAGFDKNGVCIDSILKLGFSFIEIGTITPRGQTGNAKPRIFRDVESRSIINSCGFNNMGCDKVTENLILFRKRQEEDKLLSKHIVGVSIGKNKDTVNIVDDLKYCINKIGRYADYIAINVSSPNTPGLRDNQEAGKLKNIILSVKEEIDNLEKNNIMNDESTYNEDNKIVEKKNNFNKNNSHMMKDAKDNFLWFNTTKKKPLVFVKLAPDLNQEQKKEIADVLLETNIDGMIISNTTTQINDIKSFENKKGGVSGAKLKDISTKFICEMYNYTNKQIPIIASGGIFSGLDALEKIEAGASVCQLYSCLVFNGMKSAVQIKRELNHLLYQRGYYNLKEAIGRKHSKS
Chain of Homeobox protein Hox-A13 (Mus musculus) (Q62424 whole entry, looked up): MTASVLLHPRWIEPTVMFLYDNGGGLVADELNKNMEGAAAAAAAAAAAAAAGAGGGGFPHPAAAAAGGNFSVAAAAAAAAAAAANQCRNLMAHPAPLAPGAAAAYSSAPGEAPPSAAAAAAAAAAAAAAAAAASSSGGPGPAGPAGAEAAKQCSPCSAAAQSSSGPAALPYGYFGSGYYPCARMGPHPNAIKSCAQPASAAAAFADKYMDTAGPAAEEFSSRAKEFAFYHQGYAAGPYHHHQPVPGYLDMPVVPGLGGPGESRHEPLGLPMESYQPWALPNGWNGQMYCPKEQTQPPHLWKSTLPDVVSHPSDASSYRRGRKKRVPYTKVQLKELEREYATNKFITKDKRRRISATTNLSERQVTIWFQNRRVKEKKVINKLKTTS
Chain of E3 ubiquitin-protein ligase XIAP (Homo sapiens) (P98170 whole entry, looked up, the tested form may be a part): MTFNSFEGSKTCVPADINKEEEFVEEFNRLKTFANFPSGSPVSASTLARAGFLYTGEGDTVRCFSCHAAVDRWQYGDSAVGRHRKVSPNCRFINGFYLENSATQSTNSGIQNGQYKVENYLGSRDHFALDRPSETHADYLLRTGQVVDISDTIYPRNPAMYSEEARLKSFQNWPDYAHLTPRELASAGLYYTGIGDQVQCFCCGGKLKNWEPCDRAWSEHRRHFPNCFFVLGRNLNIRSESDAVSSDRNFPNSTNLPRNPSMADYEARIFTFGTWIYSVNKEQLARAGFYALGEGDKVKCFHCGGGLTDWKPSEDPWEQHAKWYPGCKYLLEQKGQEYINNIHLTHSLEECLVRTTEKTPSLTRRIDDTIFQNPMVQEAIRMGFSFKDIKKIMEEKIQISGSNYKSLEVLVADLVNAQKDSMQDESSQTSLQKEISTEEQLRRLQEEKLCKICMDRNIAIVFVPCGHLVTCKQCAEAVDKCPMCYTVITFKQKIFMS

Turning to `CN1C(=O)C2C=CC(C(O)C3CCCCC3)N(N3CCCCC3)C2C1=O` (centres undefined), the z-score in assay [1] was -0.435; in assay [2], 0.369 (inactive); in assay [3], -0.752 (inactive); in assay [5], 0.158 (inactive); in assay [6] it was 1.51 (inactive); in assay [7], -0.501 (inactive). The z-score in assay [8] was -0.406 (inactive); in assay [9], -0.487; in assay [12], -0.151; in [13], -3.82 (inactive); in assay [14], 0.796 (inactive); in [15] it was 0.332 (inactive). In addition, the composite z-score in assay [4] was 0.419 (inactive); in assay [10], -0.0548; in assay [11] it was 0.269 (inactive); in the assay with XIP peptide (Xip251-270), 0.803.

For the molecule `COc1ccc([Si](C)(C)[C@@H]2[C@@H](CCO)O[C@]3(C(=O)N(Cc4cccc(N5C(=O)c6ccccc6Oc6ccccc65)c4)c4ccccc43)[C@H]2C)cc1`, the z-score in assay [1] was -1.11; in [2], 1.02 (inactive); in assay [3], -4.32 (inactive); in [5] it was 1.64 (inactive); in assay [6], 5.08 (inactive); in assay [7] it was 1.89 (inactive). For the same molecule, the z-score in assay [8] is 1.48 (inactive); in [9], -2.95; in [12], -2.47; in [13] it was -1.49 (inactive); in [14], -0.665 (inactive); in [15], -0.278 (inactive). The composite z-score in [4] was 0.786 (inactive); in assay [10], -0.177; in assay [11] it was 0.872 (inactive); with XIP peptide (Xip251-270) it was 0.41.

As for `Cc1ccc(C(C)CC(O)C2C=CC3C(=O)N(c4ccccc4)C(=O)C3N2Nc2ccc(C(C)C)cc2)o1` (centres undefined), the z-score in assay [1] was -1.32; in [2] it was 0.123 (inactive); in assay [3], -0.905 (inactive); in assay [5] it was 1.5 (inactive); in assay [6], 0.685 (inactive); in assay [7], -0.751 (inactive). The z-score in [8] is -0.682 (inactive); in assay [9], -1.03; in assay [12], 0.0472; in assay [13], -3.2 (inactive); in assay [14], 0.527 (inactive); in assay [15], 0.482 (inactive). Also, the composite z-score in assay [4] is 0.824 (inactive); in assay [10], -0.0238; in [11], 0.195 (inactive); in the assay on XIP peptide (Xip251-270), 0.691.

As to `CCOC(=O)C1=C[C@@H](c2ccccc2)N(S(=O)(=O)c2ccc(C)cc2)[C@H]1c1cccc(Cl)c1`, the z-score in [1] is -0.663; in [2] it was 1.7 (inactive); in [3] it was -0.848 (inactive); in [5], -0.169 (inactive); in assay [6], 2.1 (inactive); in assay [7], -0.823 (inactive). Moreover, the z-score in [8] is -0.777 (inactive); in [9] it was -1.64; in assay [12], -2.03; in assay [13], 0.587 (inactive); in assay [14] it was 0.289 (inactive); in assay [15], 0.284 (inactive). In addition, the composite z-score in assay [4] was -0.184 (inactive); in assay [10] it was -0.221; in assay [11], 0.526 (inactive); in the assay on XIP peptide (Xip251-270) it was 0.803.

As for `C[n+]1ccc(CCCO)cc1`, the z-score was -0.744 in assay [1]; 0.883 (inactive) in assay [2]; -0.255 (inactive) in [3]; -0.199 (inactive) in [5]; 0.684 (inactive) in [6]; -1.02 (inactive) in assay [7]. For the same molecule, the z-score is -1.1 (inactive) in [8]; -0.551 in assay [9]; -1.21 in assay [12]; -2.17 (inactive) in assay [13]; -0.0124 (inactive) in assay [14]; 0.102 (inactive) in assay [15]. Moreover, the composite z-score was -4.35 (inactive) in assay [4], 0.769 in assay [10], 0.955 (inactive) in [11] and 1.02 in the assay on XIP peptide (Xip251-270).

`Cc1ccc(F)cc1S(=O)(=O)N[C@@H]1CCN(Cc2ccc(OC(C)C)cc2)C1`: the z-score in assay [1] was -0.917; in assay [2], -8.98 (active); in [3], -2.09 (inactive); in assay [5], -0.225 (inactive); in [6] it was 0.652 (inactive); in assay [7], -20 (active). For the same molecule, the z-score in assay [8] was -19.8 (active); in [9] it was -0.945; in [12], -0.85; in assay [13] it was -5.27 (inactive); in [14], 0.239 (inactive); in [15], 1.54 (inactive). Further, the composite z-score was -0.0588 (inactive) in assay [4], -0.0794 in assay [10], -0.46 (inactive) in assay [11] and -0.701 in the assay on XIP peptide (Xip251-270).

Turning to `CN(C)C(=O)[C@@]1(Cc2ccccc2N=[N+]=[N-])COC(c2ccc(OCCCO)cc2)=N1`, the z-score is 1.44 in [1]; -4.24 (inactive) in assay [2]; -0.0135 (inactive) in assay [3]; -0.497 (inactive) in [5]; 0.481 (inactive) in assay [6]; 0.632 (inactive) in [7]. Also, the z-score in assay [8] was 1.42 (inactive); in [9], 0.816; in assay [12] it was -1.8; in assay [13], -5.84 (inactive); in assay [14], -0.408 (inactive); in assay [15], -0.362 (inactive). The composite z-score was 0.369 (inactive) in [4], 0.194 in assay [10], 0.472 (inactive) in [11] and 0.605 with XIP peptide (Xip251-270).

Take `O=C1O[C@@H](c2ccccc2)[C@@H](c2ccccc2)N2[C@@H](c3ccccc3OCCO)[C@]3(C(=O)Nc4ccccc43)[C@@H](C(=O)NC[C@H](O)c3ccccc3)[C@H]12`: the z-score in assay [1] is -1.03; in assay [2], 0.587 (inactive); in assay [3], -6.16 (inactive); in assay [5] it was 2.05 (inactive); in [6], 3.08 (inactive); in [7], -0.0586 (inactive). Also, the z-score in assay [8] was 0.495 (inactive); in assay [9], -6.99; in assay [12], -0.692; in assay [13], -5.34 (inactive); in assay [14], -0.152 (inactive); in assay [15] it was -0.169 (inactive). In addition, the composite z-score was 1.65 (inactive) in assay [4], 0.311 in assay [10], 1.42 (inactive) in [11] and -0.303 with XIP peptide (Xip251-270).

In the case of `COC(=O)C(CC#Cc1ccc2c(c1)[C@]1(C(=O)N2)[C@H](C(=O)O)[C@H]2C(=O)O[C@H](c3ccccc3)[C@H](c3ccccc3)N2[C@@H]1c1ccccc1OCCO)C(=O)OC`, the z-score was 0.289 in assay [1]; -0.307 (inactive) in [2]; 0.0819 (inactive) in assay [3]; 2.07 (inactive) in assay [5]; 2.55 (inactive) in assay [6]; 0.698 (inactive) in [7]. The z-score is 0.202 (inactive) in assay [8]; -4.42 in assay [9]; -2.06 in [12]; -6.38 (inactive) in [13]; -0.244 (inactive) in assay [14]; -0.674 (inactive) in assay [15]. Moreover, the composite z-score in assay [4] is -18.9 (active); in [10] it was -0.0673; in assay [11] it was 0.341 (inactive); with XIP peptide (Xip251-270) it was 0.853.
